Data taken from PubChem BioAssay (NCI).
About 79,000 compounds went through this panel and 15% of them were active in at least one assay; those are over-represented in the sample as a whole. Unmarked numbers belong to inactive results. Activity calls are given as the source filed them. Cut-off read from the data, not from the text of the source: active = growth inhibition above about 70%; inactive = the rest.

Tests used:
[1] = NCI Yeast Anticancer Drug Screen. Data for the rad50 strain (AID 155);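 note: 0% = growth of vehicle-only cultures of the same strain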; details: S. cerevisiae rad50 strain growth inhibition; at 50.0 µM; active compounds read high
Summary of the method: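 Compounds were tested on a yeast strain with an engineered DNA damage repair alteration; the reported value is growth inhibition normalised to vehicle treatment.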

[2] = NCI Yeast Anticancer Drug Screen. Data for the mec2-1 strain (AID 157); details: S. cerevisiae mec2-1 strain, at 50.0 µM, active compounds read high
Summary of the method: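 Vehicle-treated cultures served as reference for growth inhibition of compound-exposed mec2-1 yeast.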

[3] = NCI Yeast Anticancer Drug Screen. Data for the sgs1 mgt1 strain (AID 161);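 note: 0% = growth of cultures given vehicle only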; details: S. cerevisiae sgs1 mgt1 strain, at 50.0 µM, active compounds read high
Summary of the method: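 Inhibition of yeast growth, normalised to vehicle-treated controls, is reported for a strain bearing genetic alterations in DNA damage repair.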

[4] = NCI Yeast Anticancer Drug Screen. Data for the cln2 rad14 strain (AID 165);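 note: 0% = growth equal to vehicle treated cultures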; details: S. cerevisiae cln2 rad14 strain, at 50.0 µM, active compounds read high
Summary of the method: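 Each compound was tested on cln2 rad14 yeast. Inhibition of growth was calculated against vehicle-exposed controls.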

[5] = NCI Yeast Anticancer Drug Screen. Data for the bub3 strain (AID 167); details: S. cerevisiae bub3 mutant strain, at 50.0 µM, active compounds read high
Summary of the method: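 Growth of a checkpoint-deficient yeast mutant is measured after compound exposure. Values represent inhibition relative to vehicle.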

[6] = NCI Yeast Anticancer Drug Screen. Data for the mlh1 rad18 strain (AID 175); details: S. cerevisiae mlh1 rad18 strain growth inhibition; at 50.0 µM; active compounds read high
Summary of the method: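 Vehicle-treated cultures served as the reference for growth inhibition in a yeast strain carrying DNA damage repair alterations exposed to each compound.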

Cc1nc2ccccc2c(=O)n1NC(=S)Nc1cccc(Cl)c1
growth inhibition [1]: 7.35%
growth inhibition [2]: -35.3%
growth inhibition [3]: 28.1%
growth inhibition [4]: -12.8%
growth inhibition [5]: -8.2%
growth inhibition [6]: -26.8%

C(CCN1CCOCC1)CN1CCOCC1
growth inhibition [1]: -3.4%
growth inhibition [2]: 4.5%
growth inhibition [3]: 0.45%
growth inhibition [4]: -4.1%
growth inhibition [5]: -10.7%
growth inhibition [6]: 1.15%

COc1cc(C=Nc2ccccc2)ccc1OC(=O)c1ccccc1
growth inhibition [1]: 15.8%
growth inhibition [2]: 23.2%
growth inhibition [3]: 17.6%
growth inhibition [4]: 28.7%
growth inhibition [5]: 16.9%
growth inhibition [6]: 14.6%

OC1C=CC2CCC1C2 (stereo not given)
growth inhibition [1]: -4.85%
growth inhibition [2]: 7.15%
growth inhibition [3]: -16.4%
growth inhibition [4]: 6%
growth inhibition [5]: 10.8%
growth inhibition [6]: 5.2%

O=C(N/N=C\C(F)(F)F)c1ccncc1
growth inhibition [1]: 0.85%
growth inhibition [2]: -10.8%
growth inhibition [3]: 4.65%
growth inhibition [4]: -25%
growth inhibition [5]: 1.5%
growth inhibition [6]: 24.1%

CC(=O)C1C(=O)C(=O)N(c2ccccc2C)C1=O (stereo not given)
growth inhibition [1]: -25.6%
growth inhibition [2]: -20.6%
growth inhibition [3]: -13.8%
growth inhibition [4]: 9.45%
growth inhibition [5]: -24.9%
growth inhibition [6]: -25.4%

S=C(S)N1CCN(c2cccc(Cl)c2)CC1
growth inhibition [1]: 40.2%
growth inhibition [2]: 16.1%
growth inhibition [3]: 58.5%
growth inhibition [4]: 44.7%
growth inhibition [5]: 47.1%
growth inhibition [6]: 70.5% (active)

COc1cc(CC(=O)O)ccc1O
growth inhibition [1]: 11.8%
growth inhibition [2]: -21.3%
growth inhibition [3]: -26.7%
growth inhibition [4]: -18.4%
growth inhibition [5]: 1.45%
growth inhibition [6]: -0.55%

CC1(C)CCCc2c(-c3ccccc3)cc3c4ccccc4cc[n+]3c21
growth inhibition [1]: -8.5%
growth inhibition [2]: -5.55%
growth inhibition [3]: -14.6%
growth inhibition [4]: -21.6%
growth inhibition [5]: -5%
growth inhibition [6]: -14.1%

CCN(CC)c1ccc2cc(C(=O)Nc3cccc4ccccc34)c(=N)oc2c1
growth inhibition [1]: 14.4%
growth inhibition [2]: 3.05%
growth inhibition [3]: -10.2%
growth inhibition [4]: -5.45%
growth inhibition [5]: -25.9%
growth inhibition [6]: -53.6%

CCOS(=O)(=O)CC(C)C(C)C (stereo not given)
growth inhibition [1]: 4.75%
growth inhibition [2]: -17.3%
growth inhibition [3]: -7.8%
growth inhibition [4]: -18.1%
growth inhibition [5]: -5.65%
growth inhibition [6]: -9.1%

CCOC(=O)[C@H]1CSC[C@@H](C(=O)OC)N1
growth inhibition [1]: -13.6%
growth inhibition [2]: -4.7%
growth inhibition [3]: -10.6%
growth inhibition [4]: 4.45%
growth inhibition [5]: 5.15%
growth inhibition [6]: -4.9%

COc1ccc(C(=O)C(C(=O)CCC(=O)Nc2cccc(Cl)c2)c2ccc(OC)cc2)cc1 (stereo not given)
growth inhibition [1]: -25.1%
growth inhibition [2]: -9.4%
growth inhibition [3]: -20.2%
growth inhibition [4]: -4.9%
growth inhibition [5]: 0.5%
growth inhibition [6]: -0.15%

NC(=O)C(Cc1ccccc1Cl)c1ccccc1 (stereo not given)
growth inhibition [1]: -7.6%
growth inhibition [2]: -2.9%
growth inhibition [3]: -2.75%
growth inhibition [4]: -43%
growth inhibition [5]: -8.35%
growth inhibition [6]: 12.7%

CCOC(=O)c1cc2c(nc1N)C(=O)CCC2
growth inhibition [1]: -0.1%
growth inhibition [2]: 6.25%
growth inhibition [3]: 34.2%
growth inhibition [4]: 16.9%
growth inhibition [5]: 30.9%
growth inhibition [6]: -30.9%

CSC1C(=O)Nc2ccc([N+](=O)[O-])cc21 (stereo not given)
growth inhibition [1]: -11.6%
growth inhibition [2]: -12.7%
growth inhibition [3]: 0.45%
growth inhibition [4]: -19.3%
growth inhibition [5]: -39.7%
growth inhibition [6]: -0.8%

CC1=C(O)c2cn(C)cc2C(=O)C1=O
growth inhibition [1]: 26.1%
growth inhibition [2]: 24.9%
growth inhibition [3]: 18%
growth inhibition [4]: 26.6%
growth inhibition [5]: 31.9%
growth inhibition [6]: 28.3%

O=C(Cn1c(-c2ccccc2)cc2ccccc21)N1CCOCC1
growth inhibition [1]: -0.45%
growth inhibition [2]: -32.9%
growth inhibition [3]: -39%
growth inhibition [4]: -18.1%
growth inhibition [5]: 1.65%
growth inhibition [6]: -28.1%

Cc1ccnc2c1NC(=O)c1cccnc1N2C1CC1
growth inhibition [1]: 2.35%
growth inhibition [2]: -1.95%
growth inhibition [3]: -8.6%
growth inhibition [4]: -9.35%
growth inhibition [5]: 6%
growth inhibition [6]: 20.8%

COc1ccccc1NC(=S)NCCO
growth inhibition [1]: 7.25%
growth inhibition [2]: 8.7%
growth inhibition [3]: 17.6%
growth inhibition [4]: 0.8%
growth inhibition [5]: 21.1%
growth inhibition [6]: 13.6%

COC(=O)C1c2ccoc2CC2C1C(O)C(O)C1C(C)(C)CCCC21C (stereo not given)
growth inhibition [1]: 57.5%
growth inhibition [2]: 88.6% (active)
growth inhibition [3]: 77.8% (active)
growth inhibition [4]: 72% (active)
growth inhibition [5]: 81.6% (active)
growth inhibition [6]: 92.5% (active)

CN(C)CCN(C)CCN(C)CCN(C)C
growth inhibition [1]: -10.4%
growth inhibition [2]: -25.8%
growth inhibition [3]: 11.8%
growth inhibition [4]: -6.75%
growth inhibition [5]: 5.9%
growth inhibition [6]: -6.7%

CC(=O)Oc1ccc2c(-c3ccccc3)c(Oc3ccc(Cl)cc3)c(=O)oc2c1
growth inhibition [1]: -4.2%
growth inhibition [2]: -5.05%
growth inhibition [3]: -3.7%
growth inhibition [4]: -16.1%
growth inhibition [5]: 3.3%
growth inhibition [6]: 4.35%

CCOC(=O)/C=C(\CC(=O)OCC)Nc1ccc(OC)cc1
growth inhibition [1]: 6.8%
growth inhibition [2]: -21.1%
growth inhibition [3]: 4.1%
growth inhibition [4]: -13.2%
growth inhibition [5]: -2.3%
growth inhibition [6]: -15.9%

COc1cc(OC)nc(NS(=O)(=O)c2ccc(N)cc2)n1
growth inhibition [1]: 6%
growth inhibition [2]: -3.8%
growth inhibition [3]: 20.9%
growth inhibition [4]: 19.6%
growth inhibition [5]: 10.3%
growth inhibition [6]: 6.65%

CC[N+](C)(C)CC(O)(O)C(F)F
growth inhibition [1]: -28.1%
growth inhibition [2]: -32.7%
growth inhibition [3]: -17.1%
growth inhibition [4]: 2.25%
growth inhibition [5]: -26.8%
growth inhibition [6]: -16.2%

CCC(C)C1CCCCC1OC(=O)CCl (stereo not given)
growth inhibition [1]: -5.45%
growth inhibition [2]: -14.8%
growth inhibition [3]: -16.3%
growth inhibition [4]: 0.05%
growth inhibition [5]: -9.55%
growth inhibition [6]: -18.6%

O=C(NC1CCCCC1)OCc1c(COC(=O)NC2CCCCC2)c2cccn2c2c1cnn2-c1ccccc1
growth inhibition [1]: 3.7%
growth inhibition [2]: 3.4%
growth inhibition [3]: -27.6%
growth inhibition [4]: 3.1%
growth inhibition [5]: -2.95%
growth inhibition [6]: 19.1%

C/C(=N\Nc1ccc([N+](=O)[O-])cc1[N+](=O)[O-])C1(C)CC=CCC1C (stereo not given)
growth inhibition [1]: -3.9%
growth inhibition [2]: -3.35%
growth inhibition [3]: 0.4%
growth inhibition [4]: 6.05%
growth inhibition [5]: -1.7%
growth inhibition [6]: -1.45%

C=C(CC(=O)NN)C(=O)NN
growth inhibition [1]: -4.75%
growth inhibition [2]: 12.3%
growth inhibition [3]: -24.2%
growth inhibition [4]: -3.1%
growth inhibition [5]: -22.5%
growth inhibition [6]: 1.25%

O=C1CSSCC(=O)Nc2ccccc2N1
growth inhibition [1]: 6.35%
growth inhibition [2]: 0.5%
growth inhibition [3]: -0.2%
growth inhibition [4]: 16.2%
growth inhibition [5]: 19.4%
growth inhibition [6]: -4%

CCCCOC(=O)NC
growth inhibition [1]: 44.6%
growth inhibition [2]: -6.7%
growth inhibition [3]: 12.8%
growth inhibition [4]: -15.9%
growth inhibition [5]: 7.85%
growth inhibition [6]: 22.2%

CC(=O)/C(C)=C\C1C(C)=CCCC1(C)C (stereo not given)
growth inhibition [1]: -4.5%
growth inhibition [2]: -33.4%
growth inhibition [3]: -27.8%
growth inhibition [4]: -23.3%
growth inhibition [5]: -14.8%
growth inhibition [6]: -5.85%

Nc1nnc(-c2ccccc2)nn1
growth inhibition [1]: 4.05%
growth inhibition [2]: 4%
growth inhibition [3]: 12.1%
growth inhibition [4]: -1.15%
growth inhibition [5]: 6.55%
growth inhibition [6]: 9.25%

CCCCNc1nc(C#N)c(N)s1
growth inhibition [1]: 3.6%
growth inhibition [2]: -3.35%
growth inhibition [3]: -12.7%
growth inhibition [4]: 11.3%
growth inhibition [5]: 11.7%
growth inhibition [6]: 8.55%

Cc1ccccc1N1CCOS(=O)OC(C)C1 (stereo not given)
growth inhibition [1]: -3.6%
growth inhibition [2]: 23.7%
growth inhibition [3]: 64.8%
growth inhibition [4]: 39.9%
growth inhibition [5]: 55.3%
growth inhibition [6]: 57.5%

CC(NNC(=S)N1CCCC1)c1cccc[n+]1[O-] (stereo not given)
growth inhibition [1]: 3.4%
growth inhibition [2]: -2.85%
growth inhibition [3]: 8.4%
growth inhibition [4]: -4.9%
growth inhibition [5]: 8.3%
growth inhibition [6]: 13.9%

Nc1cc(=O)n(C2CC(O)C(CO)O2)cn1 (stereo not given)
growth inhibition [1]: 7.25%
growth inhibition [2]: 2.05%
growth inhibition [3]: 11.5%
growth inhibition [4]: 1.95%
growth inhibition [5]: -13.3%
growth inhibition [6]: 5.6%

O=C1C2C(C(=O)N1c1cccc3ccccc13)C1(Cl)C(Cl)=C(Cl)C2(Cl)C1(Cl)Cl (stereo not given)
growth inhibition [1]: 91% (active)
growth inhibition [2]: 93.7% (active)
growth inhibition [3]: 94.6% (active)
growth inhibition [4]: 91.5% (active)
growth inhibition [5]: 89.3% (active)
growth inhibition [6]: 94.5% (active)

N#CSCc1c(Cl)c(Cl)c(CSC#N)c(Cl)c1Cl
growth inhibition [1]: -13.8%
growth inhibition [2]: -7.15%
growth inhibition [3]: 2.15%
growth inhibition [4]: -18.9%
growth inhibition [5]: 5.85%
growth inhibition [6]: -12.4%
